Records with an inconclusive call do not appear. Calls of active or inactive are those of the source. How the source made its calls: active means hit-call score of the fitted dose curve at least 0.9, where 1 is the maximum; inconclusive means response in the unintended direction; inactive means score below 0.9.
Tests used:
[1] = molecular target: human Dopamine Receptor D4.4 (DRD4.4), DRD4 (gene 1815) (UniProt P21917); assay: NVS_GPCR_hDRD4.4: NovaScreen (NVS) G Protein-Coupled Receptor Assay for human Dopamine Receptor D4.4 (DRD4.4) (AID 2283264)
Procedure, shortened: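 Radioligand displacement on human DRD4.4 from CHO-derived membranes, 1 hour incubation, bound counts read by filtration and scintillation. Primary screen in duplicate at 25 uM; actives followed up in concentration series.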

[2] = molecular target: Muscarinic acetylcholine receptor M2 (Homo sapiens) (UniProt P08172); assay: NVS_GPCR_hM2: NovaScreen (NVS) G Protein-Coupled Receptor Assay for human Muscarinic, M2 Receptor (AID 2283273)
Procedure, shortened: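 Cell-free radioligand binding using membranes from CHO cells expressing the receptor; filter-based scintillation counting after 1 hour of compound exposure. Loss of specific binding relative to DMSO baseline; primary screen at 25 uM in duplicate, actives then run in concentration series.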

[3] = molecular target: D(1A) dopamine receptor (Homo sapiens) (UniProt P21728); assay: NVS_GPCR_hDRD1: NovaScreen (NVS) G Protein-Coupled Receptor Assay for human Dopamine Receptor D1 (DRD1) (AID 2283269)
Procedure, shortened: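 Extracted HEK293 DRD1 is incubated 1 h with compound and a tritiated or iodinated radioligand, then filtered and counted. Screening runs 25 uM in duplicate with on-plate positive and negative controls.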

[4] = molecular target: human Endothelin Receptor Type A (ETA), EDNRA (gene 1909) (UniProt P25101); assay: NVS_GPCR_hETA: NovaScreen (NVS) G Protein-Coupled Receptor Assay for human Endothelin Receptor Type A (ETA) (AID 2283265)
Procedure, shortened: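 Cell-free radioligand displacement using SH-SY5Y-derived protein, 3 h incubation, filter-based scintillation counting. Primary screen in duplicate at 25 uM; actives then run in concentration-response up to 50 uM; loss of binding fitted versus DMSO.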

[5] = molecular target: human Endothelin Receptor Type B (ETB), EDNRB (gene 1910) (UniProt P24530); assay: NVS_GPCR_hETB: NovaScreen (NVS) G Protein-Coupled Receptor Assay for human Endothelin Receptor Type B (ETB) (AID 2283267)
Procedure, shortened: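 Human astrocytoma cell membranes; radioligand competitive binding read by filter scintillation counting 4 hours after dosing. Single-concentration duplicate screen at 25 uM, then singleton concentration-response up to 50 uM; loss of signal versus DMSO.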

[6] = molecular target: human Adrenergic, Alpha 2A Receptor (Adra2A), ADRA2A (gene 150) (UniProt P08913); assay: NVS_GPCR_hAdra2A: NovaScreen (NVS) G Protein-Coupled Receptor Assay for human Adrenergic, Alpha 2A Receptor (Adra2A) (AID 2283257)
Procedure, shortened: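 Radioligand filter-binding was run on HT29-derived membranes, cell-free, read by scintillation counting 1 h after dosing. Primary screening was in duplicate at 25 uM, with concentration series in follow-up. Loss of signal versus DMSO indicates displacement.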

[7] = molecular target: human Adrenergic, Alpha 2c Receptor (Adra2C), ADRA2C (gene 152) (UniProt P18825); assay: NVS_GPCR_hAdra2C: NovaScreen (NVS) G Protein-Coupled Receptor Assay for human Adrenergic, Alpha 2c Receptor (Adra2C) (AID 2283259)
Procedure, shortened: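 Radioligand binding on Sf9-expressed receptor membranes, 1 h after chemical dosing, filter-based scintillation read-out. Loss of binding fitted positively versus DMSO; primary duplicate screen at 25 uM, actives retested in concentration series.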

[8] = molecular target: Beta-2 adrenergic receptor (Homo sapiens) (UniProt P07550); assay: NVS_GPCR_hAdrb2: NovaScreen (NVS) G Protein-Coupled Receptor Assay for human Adrenergic, Beta 2 Receptor (Adrb2) (AID 2283261)
Procedure, shortened: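 Filter-based radioligand binding using receptor prepared from CHO cells, 1 h incubation, scintillation counting. Primary screen in duplicate at 25 uM, actives retested in concentration series; loss of binding relative to DMSO.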

[9] = molecular target: human Adrenergic, Beta 3 Receptor (Adrb3), ADRB3 (gene 155) (UniProt P13945); assay: NVS_GPCR_hAdrb3: NovaScreen (NVS) G Protein-Coupled Receptor Assay for human Adrenergic, Beta 3 Receptor (Adrb3) (AID 2283262)
Procedure, shortened: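 Membranes from SK-N-MC cells pretreated with isoproterenol and 8-bromo-cAMP were used in a radioligand competitive displacement binding assay. Binding was read by filter-based scintillation counting 1 hour after dosing. Primary screening was in duplicate at 25 uM, with concentration series in follow-up.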

[10] = molecular target: human Dopamine Receptor D2 (DRD2), DRD2 (gene 1813) (UniProt P14416); assay: NVS_GPCR_hDRD2s: NovaScreen (NVS) G Protein-Coupled Receptor Assay for human Dopamine Receptor D2 (DRD2) (AID 2283266)
Procedure, shortened: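 Radioligand displacement used human DRD2 membranes extracted from CHO cells and was read by filter-based scintillation counting after 1.5 hours. Primary screening was in duplicate at 25 uM. Loss of signal versus DMSO was fitted, with concentration series in follow-up.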

[11] = molecular target: Muscarinic acetylcholine receptor M1 (Homo sapiens) (UniProt P11229); assay: NVS_GPCR_hM1: NovaScreen (NVS) G Protein-Coupled Receptor Assay for human Muscarinic, M1 Receptor (AID 2283270)
Procedure, shortened: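 Cell-free radioligand displacement using membrane protein extracted from CHO cells, read by filter-based scintillation counting 1 h after dosing. Loss of bound signal fitted versus DMSO; primary screen single concentration 25 uM in duplicate, actives followed by concentration series.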

[12] = molecular target: Muscarinic acetylcholine receptor M5 (Homo sapiens) (UniProt P08912); assay: NVS_GPCR_hM5: NovaScreen (NVS) G Protein-Coupled Receptor Assay for human Muscarinic, M5 Receptor (AID 2283275)
Procedure, shortened: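 Radioligand displacement on CHO-derived membrane preparations, 1 h, filter-based scintillation counting. Single-concentration duplicate screen at 25 uM; hits (e.g. 30% inhibition) retested in singleton concentration-response up to 50 uM. Loss of binding fitted versus DMSO.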

[13] = molecular target: human Histamine 1 Receptor (H1), HRH1 (gene 3269) (UniProt P35367); assay: NVS_GPCR_hH1: NovaScreen (NVS) G Protein-Coupled Receptor Assay for human Histamine 1 Receptor (H1) (AID 2283268)
Procedure, shortened: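 Cell-free radioligand displacement at human H1 receptor, 1 h, filter scintillation counting; primary screen 25 uM in duplicate, hits in concentration series; loss of binding fitted vs DMSO.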

[14] = molecular target: human Leukotriene B4 Receptor 1 (LTB4-BLT1), LTB4R (gene 1241) (UniProt Q15722); assay: NVS_GPCR_hLTB4_BLT1: NovaScreen (NVS) G Protein-Coupled Receptor Assay for human Leukotriene B4 Receptor 1 (LTB4-BLT1) (AID 2283271)
Procedure, shortened: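 Radioligand displacement binding on receptor extracted from human neutrophils, cell-free, 1 h after dosing; filter-based scintillation counting. Primary screen in duplicate at 25 uM, actives retested in concentration-response up to 50 uM; loss of signal versus DMSO.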

[15] = molecular target: Neuropeptide Y receptor type 2 (Homo sapiens) (UniProt P49146); assay: NVS_GPCR_hNPY2: NovaScreen (NVS) G Protein-Coupled Receptor Assay for human Neuropeptide Receptor Y2 (NPY2) (AID 2283277)
Procedure, shortened: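 Radioligand binding on membranes extracted from SK-N-MC cells, cell-free, read 1 h after dosing by filter-based scintillation counting. Loss of signal vs DMSO. Primary screen in duplicate at 25 uM; actives followed up in concentration-response up to 50 uM.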

[16] = molecular target: Muscarinic acetylcholine receptor M3 (Homo sapiens) (UniProt P20309); assay: NVS_GPCR_hM3: NovaScreen (NVS) G Protein-Coupled Receptor Assay for human Muscarinic, M3 Receptor (AID 2283272)
Procedure, shortened: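 Radioligand displacement binding on human M3 receptor in CHO-derived membranes, 1 h incubation, filter-based scintillation counting. Primary screen in duplicate at 25 uM; actives followed up in concentration series; loss of signal versus DMSO.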

[17] = molecular target: human Muscarinic, M4 Receptor, CHRM4 (gene 1132) (UniProt P08173); assay: NVS_GPCR_hM4: NovaScreen (NVS) G Protein-Coupled Receptor Assay for human Muscarinic, M4 Receptor (AID 2283274)
Procedure, shortened: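 Cell-free radioligand displacement using CHO-derived human M4 receptor protein, 1 h after dosing; bound radioactivity by filtration and scintillation counting. Primary screen single 25 uM duplicate, actives followed in concentration series.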

[18] = molecular target: human Adrenergic, Beta 1 Receptor (Adrb1), ADRB1 (gene 153) (UniProt P08588); assay: NVS_GPCR_hAdrb1: NovaScreen (NVS) G Protein-Coupled Receptor Assay for human Adrenergic, Beta 1 Receptor (Adrb1) (AID 2283258)
Procedure, shortened: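 Cell-free radioligand displacement on receptor from human neuroepithelioma cells; 2 h after dosing, filter-based scintillation counting. Primary screen in duplicate at 25 uM, actives retested in concentration series; loss of signal vs DMSO baseline.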

Chain of D(1A) dopamine receptor (Homo sapiens) (P21728 whole entry, looked up): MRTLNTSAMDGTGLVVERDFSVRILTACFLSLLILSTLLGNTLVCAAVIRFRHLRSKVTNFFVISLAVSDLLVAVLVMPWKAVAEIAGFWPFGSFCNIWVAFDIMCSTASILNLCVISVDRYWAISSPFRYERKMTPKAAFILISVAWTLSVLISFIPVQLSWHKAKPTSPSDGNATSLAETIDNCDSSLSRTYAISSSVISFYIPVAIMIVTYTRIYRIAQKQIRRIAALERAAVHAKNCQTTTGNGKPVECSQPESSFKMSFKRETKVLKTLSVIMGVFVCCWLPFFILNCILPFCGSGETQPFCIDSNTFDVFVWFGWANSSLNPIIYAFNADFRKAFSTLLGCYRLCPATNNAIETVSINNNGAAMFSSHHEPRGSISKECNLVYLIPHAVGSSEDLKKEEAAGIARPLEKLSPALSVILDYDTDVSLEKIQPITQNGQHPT
Chain of Beta-2 adrenergic receptor (Homo sapiens) (P07550 whole entry, looked up): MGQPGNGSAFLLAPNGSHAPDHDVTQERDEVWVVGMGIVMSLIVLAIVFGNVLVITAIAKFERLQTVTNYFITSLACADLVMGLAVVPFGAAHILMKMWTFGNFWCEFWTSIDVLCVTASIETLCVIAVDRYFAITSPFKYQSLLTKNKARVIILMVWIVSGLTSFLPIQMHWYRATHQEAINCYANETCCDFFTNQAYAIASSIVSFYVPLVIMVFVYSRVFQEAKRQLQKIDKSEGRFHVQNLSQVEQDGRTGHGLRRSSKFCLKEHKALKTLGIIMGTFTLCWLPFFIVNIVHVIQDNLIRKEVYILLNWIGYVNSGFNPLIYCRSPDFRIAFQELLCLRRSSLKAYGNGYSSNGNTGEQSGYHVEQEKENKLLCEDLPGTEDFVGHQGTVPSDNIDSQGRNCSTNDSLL
Chain of human Dopamine Receptor D2 (DRD2), DRD2 (gene 1813) (P14416 whole entry, looked up): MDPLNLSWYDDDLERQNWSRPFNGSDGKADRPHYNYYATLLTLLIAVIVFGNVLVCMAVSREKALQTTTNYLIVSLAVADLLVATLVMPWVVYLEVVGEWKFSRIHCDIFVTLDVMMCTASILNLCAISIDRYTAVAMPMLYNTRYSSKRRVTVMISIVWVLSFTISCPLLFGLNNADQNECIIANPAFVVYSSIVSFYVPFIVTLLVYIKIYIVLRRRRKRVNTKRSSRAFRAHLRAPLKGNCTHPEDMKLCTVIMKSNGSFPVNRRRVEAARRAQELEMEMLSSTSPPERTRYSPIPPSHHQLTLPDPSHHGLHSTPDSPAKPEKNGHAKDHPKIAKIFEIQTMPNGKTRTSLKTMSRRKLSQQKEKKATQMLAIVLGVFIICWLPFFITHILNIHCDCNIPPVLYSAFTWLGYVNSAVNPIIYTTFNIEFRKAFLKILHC
Chain of human Adrenergic, Alpha 2c Receptor (Adra2C), ADRA2C (gene 152) (P18825 whole entry, looked up): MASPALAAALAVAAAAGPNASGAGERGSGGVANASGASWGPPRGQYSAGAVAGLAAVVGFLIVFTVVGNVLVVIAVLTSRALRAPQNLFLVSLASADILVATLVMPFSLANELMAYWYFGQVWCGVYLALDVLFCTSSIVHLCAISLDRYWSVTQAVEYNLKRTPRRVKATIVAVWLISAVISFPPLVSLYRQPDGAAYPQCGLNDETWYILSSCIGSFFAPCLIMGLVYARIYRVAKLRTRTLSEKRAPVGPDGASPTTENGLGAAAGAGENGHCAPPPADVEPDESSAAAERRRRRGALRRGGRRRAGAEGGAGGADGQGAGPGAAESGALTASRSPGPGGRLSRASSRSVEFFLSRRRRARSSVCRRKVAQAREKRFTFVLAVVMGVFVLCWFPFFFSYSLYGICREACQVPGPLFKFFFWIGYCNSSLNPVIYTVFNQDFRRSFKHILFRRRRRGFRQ
Chain of Muscarinic acetylcholine receptor M5 (Homo sapiens) (P08912 whole entry, looked up): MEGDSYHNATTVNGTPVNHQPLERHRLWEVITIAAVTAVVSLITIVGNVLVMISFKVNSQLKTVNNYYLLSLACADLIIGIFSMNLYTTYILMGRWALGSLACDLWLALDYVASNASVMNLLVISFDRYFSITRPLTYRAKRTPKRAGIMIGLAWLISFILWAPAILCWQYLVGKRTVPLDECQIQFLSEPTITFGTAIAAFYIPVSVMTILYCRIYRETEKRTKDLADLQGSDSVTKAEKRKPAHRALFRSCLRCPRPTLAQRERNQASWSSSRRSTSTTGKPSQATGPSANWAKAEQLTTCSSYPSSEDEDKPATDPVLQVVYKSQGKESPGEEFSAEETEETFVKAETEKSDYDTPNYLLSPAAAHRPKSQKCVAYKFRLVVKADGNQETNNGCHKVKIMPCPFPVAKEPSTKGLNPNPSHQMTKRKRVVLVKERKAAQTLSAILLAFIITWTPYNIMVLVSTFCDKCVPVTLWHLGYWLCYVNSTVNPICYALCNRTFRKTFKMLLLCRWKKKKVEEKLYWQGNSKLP
Chain of Neuropeptide Y receptor type 2 (Homo sapiens) (P49146 whole entry, looked up): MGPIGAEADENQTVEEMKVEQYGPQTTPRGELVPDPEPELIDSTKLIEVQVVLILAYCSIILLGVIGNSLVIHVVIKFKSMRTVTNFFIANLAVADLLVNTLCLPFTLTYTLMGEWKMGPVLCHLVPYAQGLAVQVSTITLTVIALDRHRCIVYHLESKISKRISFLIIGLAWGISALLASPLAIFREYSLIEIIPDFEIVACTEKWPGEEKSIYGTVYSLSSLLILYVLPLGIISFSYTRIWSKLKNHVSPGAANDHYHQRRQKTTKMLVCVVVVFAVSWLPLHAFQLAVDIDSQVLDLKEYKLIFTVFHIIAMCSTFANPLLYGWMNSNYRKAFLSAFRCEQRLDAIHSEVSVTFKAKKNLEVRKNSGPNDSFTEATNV
Chain of human Dopamine Receptor D4.4 (DRD4.4), DRD4 (gene 1815) (P21917 whole entry, looked up): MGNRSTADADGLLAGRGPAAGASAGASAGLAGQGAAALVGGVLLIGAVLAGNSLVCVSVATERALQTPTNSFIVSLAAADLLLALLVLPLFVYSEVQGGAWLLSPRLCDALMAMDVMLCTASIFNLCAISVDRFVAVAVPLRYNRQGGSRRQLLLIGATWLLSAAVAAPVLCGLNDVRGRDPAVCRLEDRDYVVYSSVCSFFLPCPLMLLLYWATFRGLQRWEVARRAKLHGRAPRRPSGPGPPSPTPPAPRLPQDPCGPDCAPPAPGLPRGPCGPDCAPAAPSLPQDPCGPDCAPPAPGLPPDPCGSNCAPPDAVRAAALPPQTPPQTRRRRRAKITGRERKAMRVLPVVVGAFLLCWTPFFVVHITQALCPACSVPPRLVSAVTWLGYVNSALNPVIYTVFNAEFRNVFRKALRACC
Chain of Muscarinic acetylcholine receptor M2 (Homo sapiens) (P08172 whole entry, looked up): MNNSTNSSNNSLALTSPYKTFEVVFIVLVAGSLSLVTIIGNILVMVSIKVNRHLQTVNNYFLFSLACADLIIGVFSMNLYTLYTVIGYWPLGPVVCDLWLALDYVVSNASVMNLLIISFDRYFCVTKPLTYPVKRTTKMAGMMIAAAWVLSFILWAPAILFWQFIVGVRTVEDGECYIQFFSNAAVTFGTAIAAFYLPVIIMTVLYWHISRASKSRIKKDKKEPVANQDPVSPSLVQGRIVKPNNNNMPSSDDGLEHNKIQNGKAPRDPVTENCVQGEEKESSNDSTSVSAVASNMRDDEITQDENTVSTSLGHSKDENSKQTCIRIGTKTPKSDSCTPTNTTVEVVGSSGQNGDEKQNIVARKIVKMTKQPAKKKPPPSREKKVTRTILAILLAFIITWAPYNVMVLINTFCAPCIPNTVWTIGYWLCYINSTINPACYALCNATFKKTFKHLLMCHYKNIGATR
Chain of human Muscarinic, M4 Receptor, CHRM4 (gene 1132) (P08173 whole entry, looked up): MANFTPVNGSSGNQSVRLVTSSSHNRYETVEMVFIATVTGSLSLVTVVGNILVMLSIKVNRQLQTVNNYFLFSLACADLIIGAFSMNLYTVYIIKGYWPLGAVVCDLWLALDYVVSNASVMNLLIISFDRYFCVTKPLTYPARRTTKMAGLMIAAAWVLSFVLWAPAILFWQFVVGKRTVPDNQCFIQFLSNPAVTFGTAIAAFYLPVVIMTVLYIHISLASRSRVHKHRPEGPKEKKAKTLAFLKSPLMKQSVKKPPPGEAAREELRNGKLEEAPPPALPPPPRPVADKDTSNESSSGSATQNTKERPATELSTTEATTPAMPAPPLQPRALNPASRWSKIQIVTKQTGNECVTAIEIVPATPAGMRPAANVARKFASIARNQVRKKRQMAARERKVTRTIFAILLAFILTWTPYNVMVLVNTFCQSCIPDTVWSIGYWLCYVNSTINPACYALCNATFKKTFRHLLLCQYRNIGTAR
Chain of human Adrenergic, Beta 1 Receptor (Adrb1), ADRB1 (gene 153) (P08588 whole entry, looked up): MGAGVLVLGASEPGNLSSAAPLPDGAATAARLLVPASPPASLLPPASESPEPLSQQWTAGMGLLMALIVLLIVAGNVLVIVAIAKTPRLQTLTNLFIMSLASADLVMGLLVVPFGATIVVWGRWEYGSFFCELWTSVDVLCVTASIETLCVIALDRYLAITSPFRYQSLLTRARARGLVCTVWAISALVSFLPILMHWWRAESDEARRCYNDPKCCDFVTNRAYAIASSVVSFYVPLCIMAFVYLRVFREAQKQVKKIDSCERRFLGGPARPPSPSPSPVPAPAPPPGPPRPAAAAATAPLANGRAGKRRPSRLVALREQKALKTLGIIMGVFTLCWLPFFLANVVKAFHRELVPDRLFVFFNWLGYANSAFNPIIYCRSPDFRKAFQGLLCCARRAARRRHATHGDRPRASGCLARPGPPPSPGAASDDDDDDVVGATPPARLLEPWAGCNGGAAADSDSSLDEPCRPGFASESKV
Chain of human Adrenergic, Beta 3 Receptor (Adrb3), ADRB3 (gene 155) (P13945 whole entry, looked up): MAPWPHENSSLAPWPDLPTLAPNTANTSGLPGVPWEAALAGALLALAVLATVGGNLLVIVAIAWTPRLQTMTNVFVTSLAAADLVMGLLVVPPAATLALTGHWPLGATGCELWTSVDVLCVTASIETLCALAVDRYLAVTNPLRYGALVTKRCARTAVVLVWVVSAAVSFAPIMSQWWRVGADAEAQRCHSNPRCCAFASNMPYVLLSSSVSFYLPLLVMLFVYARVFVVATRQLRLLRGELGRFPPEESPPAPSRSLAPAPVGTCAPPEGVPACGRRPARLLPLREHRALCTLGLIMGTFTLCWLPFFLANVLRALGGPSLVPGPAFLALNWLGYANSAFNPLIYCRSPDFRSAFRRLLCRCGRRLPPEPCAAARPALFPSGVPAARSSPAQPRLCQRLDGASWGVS

## CCc1c(C(=O)NN2CCCCC2)nn(-c2ccc(Cl)cc2Cl)c1-c1ccc(Br)cc1
[1]
  outcome: inactive

## Nc1ccc2c(c1)C(=O)c1ccccc1C2=O
[2]
  outcome: inactive

## COc1ccc(S(=O)(=O)N2C(=O)[C@@](c3ccccc3OC)(N3C[C@H](O)C[C@H]3C(=O)N(C)C)c3cc(Cl)ccc32)c(OC)c1
[3]
  outcome: inactive

## NCC1(Cc2noc(=O)[nH]2)CCCCC1
[4]
  outcome: inactive
[5]
  outcome: inactive

## Oc1ccc2c(c1)OC[C@@H](N1CCC(O)(c3ccc(F)cc3)CC1)[C@H]2O
[6]
  outcome: inactive
[7]
  outcome: inactive
[8]
  outcome: inactive
[9]
  outcome: inactive
[10]
  outcome: inactive
[3]
  outcome: inactive
[11]
  outcome: inactive
[2]
  outcome: inactive
[12]
  AC50: 16 µM (active)

## O=c1c(O)c(-c2ccc(O)c(O)c2)oc2cc(O)cc(O)c12
[1]
  outcome: inactive

## Cc1ccccc1Cl
[9]
  outcome: inactive

## CCOC(=O)CCC(=O)OCC
[7]
  outcome: inactive
[8]
  outcome: inactive
[1]
  outcome: inactive
[10]
  outcome: inactive
[13]
  outcome: inactive
[14]
  AC50: 25 µM (active)
[2]
  outcome: inactive
[15]
  outcome: inactive

## COc1cc(S(=O)(=O)O)c(C)cc1N=Nc1c(O)ccc2cc(S(=O)(=O)O)ccc12
[7]
  AC50: 13.9 µM (active)
[1]
  AC50: 38.7 µM (active)
[10]
  AC50: 11.4 µM (active)
[3]
  AC50: 35.3 µM (active)
[16]
  outcome: inactive
[2]
  AC50: 36.1 µM (active)
[17]
  outcome: inactive
[12]
  AC50: 31.4 µM (active)

## CNCc1cc(F)ccc1Oc1ccc(Cl)c(Cl)c1
[2]
  AC50: 25 µM (active)
[17]
  AC50: 25 µM (active)

## CN1CCN(Cc2cc(-c3ccc4[nH]c(=O)oc4c3)co2)[C@@H](c2ccc(F)cc2)C1
[18]
  AC50: 22 µM (active)
[7]
  AC50: 10.5 µM (active)
[1]
  AC50: 14.2 µM (active)
[10]
  outcome: inactive
[3]
  AC50: 5.7 µM (active)
[17]
  AC50: 26.7 µM (active)
[12]
  AC50: 14.8 µM (active)

## Cc1cccc(C)c1O
[8]
  outcome: inactive

## CC(=O)OC/C=C(\C)CCC=C(C)C
[15]
  outcome: inactive

## Nc1ccc(S(=O)(=O)c2ccc(N)cc2)cc1
[18]
  outcome: inactive

## CCCCCCOCCO
[15]
  outcome: inactive

## CC1=C(/C=C/C(C)=C/C=C/C(C)=C/CO)C(C)(C)CCC1
[3]
  outcome: inactive
